Sampled rows, rich in hits. Any-hit rate of the full collection: about 12%.
JMJD2A Tudor inh: JMJD2A Tudor domain (human) inhibition | O75164 | Potency, µM (series often up to 114 µM), for inactives: at the top dose activity change, negative = inhibition, actives largely listed as inhibitors | AlphaScreen JMJD2A-Tudor / H3K4me3 peptide binding | hit rate 4.4% among 390,000 | AID 504339; further: on the % scale 0 is the no-effect control and ±100 the full control effect; nearly all actives have a fitted effect of over 50% in size
G9a inh: inhibitors of human histone lysine methyltransferase G9a; Q96KQ7; G9a H3K9 monomethylation, AlphaScreen, 2 h; Potency, µM (series often up to 102 µM), for the others: at the highest dose activity, negative = inhibition, actives largely listed as inhibitors; hit rate 8.8% among 350,000; AID 504332; further: on the % scale 0 is the no-effect control and ±100 the full control effect; nearly all actives have a fitted effect of over 75% in size
Target sequence (Q96KQ7 913-1193 limits assumed): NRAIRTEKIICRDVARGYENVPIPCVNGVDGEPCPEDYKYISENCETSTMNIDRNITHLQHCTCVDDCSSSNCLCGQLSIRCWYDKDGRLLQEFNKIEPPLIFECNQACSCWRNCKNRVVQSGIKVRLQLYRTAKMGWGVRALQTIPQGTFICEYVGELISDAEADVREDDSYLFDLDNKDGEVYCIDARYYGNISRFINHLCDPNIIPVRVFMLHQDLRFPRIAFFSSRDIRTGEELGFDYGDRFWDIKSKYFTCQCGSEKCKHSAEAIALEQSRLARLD
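Using a bead-based AlphaScreen, monomethylated H3K9 product from 2 h room-temperature reactions (G9a 20 nM, peptide 500 nM, SAM 20 uM) was detected with 0.5 ug/mL rabbit anti-H3K9me1 antibody.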
Sfp PPTase inh: Sfp phosphopantetheinyl transferase inhibition; Q9F4F7; Biochemical Sfp PPTase activity, qHTS; Potency, µM, for inactives: largest response in the series, negative = inhibition, most hits filed as inhibitors; hit rate 3.5% among 310,000; AID 1490;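 further: the enzyme is Sfp with the accession as filed and its product quenches rhodamine fluorescence; 0% = enzyme reaction without inhibitor and -100% = no enzyme wells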
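Reaction rates are the 30-min fluorescence difference (ex 525, em 598 nm) in wells containing 15 nM Sfp, 5 uM rhodamine-CoA and 12.5 uM BHQ-2-YbbR at pH 7.6 with 10 mM MgCl2.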
HP1b binding inh: inhibitors of HP1-beta chromodomain binding to methylated histone tails; Potency, µM (top dose mostly 114 µM), for the others: top-dose activity change, negative = inhibition, actives largely listed as inhibitors; AID 540317; hit rate 0.56% among 390,000; P83916; AlphaScreen HP1-beta / biotin-H3K9me3 peptide binding; further: nearly all actives have a fitted effect of over 70% in size
Target sequence (P83916 whole entry, looked up): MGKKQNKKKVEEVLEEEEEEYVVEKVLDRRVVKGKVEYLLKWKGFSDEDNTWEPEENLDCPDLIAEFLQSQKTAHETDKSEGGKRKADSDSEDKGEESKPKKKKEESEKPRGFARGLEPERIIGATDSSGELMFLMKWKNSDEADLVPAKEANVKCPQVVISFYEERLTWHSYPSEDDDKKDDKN
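HP1-beta protein (50 nM final) preincubated 30 min at room temperature with biotinylated H3(1-18)K9me3 peptide (50 nM) in PBS pH 7.4, 0.01% Tween-20, then compound added for 30 min. AlphaScreen streptavidin donor/nickel chelate acceptor beads (10 ug/mL final), 30 min dark, luminescence read.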
BAZ2B inh: blocks human BAZ2B | Potency, µM (doses to about 114 µM), for the others: at the highest dose activity change, negative = inhibition, most hits filed as inhibitors | AlphaScreen BAZ2B-H3K14Ac peptide displacement | hit rate 4.4% among 360,000; further: on the % scale 0 is the no-effect control and ±100 the full control effect; nearly all actives have a fitted effect of over 60% in size
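AlphaScreen luminescence quantifies BAZ2B engagement of H3K14Ac peptide; the protein and biotinylated peptide are both at 50 nM final, buffer PBS pH 7.4 with 0.01% Tween-20, all steps at room temperature.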
PLK1 PBD block: blocks phosphopeptide binding to human PLK1 polo-box domain. P53350. Plk1 PBD binding of FITC phosphopeptide, fluorescence polarization. Potency, µM, without a hit: max response, negative = inhibition, actives largely listed as inhibitors. hit rate 2.8% among 360,000; further: series mostly up to about 57 µM; on the % scale 0 is the no-effect control and ±100 the full control effect; nearly all actives have a fitted effect of over 65% in size
Active calls of the source: *; ? = inconclusive; · = not tested or not shown; ! = repeats disagree; [ ] = remark or other dose. The call rests on the fitted dose curve; in most records, active means well fitted curve in the direction sought with a large enough effect; inconclusive means small, poorly fitted or top-dose-only effect, or another doubt; inactive means no such curve, though single readings can be large; an effect the other way counts as inactive or inconclusive. Potency means the concentration at half of the fitted maximal effect.

SMILES | JMJD2A Tudor inh | G9a inh | Sfp PPTase inh | HP1b binding inh | BAZ2B inh | PLK1 PBD block
C/C=C\C=C/C(=O)Nc1cccc(C2=NOC3(C2)C[C@H](C(N)=O)N(C(=O)CC)C3)c1 (stereo partly specified) | ? | ? | 13µM* | -39% | 0% | -19%
CCSc1nc2ccccc2n1C(=O)/C=C/c1ccc(OC)c(OC)c1 | -11% | ? | 56µM* | 10% | -5% | -4%
Cc1cc2oc(C(=O)N(Cc3ccco3)Cc3ccccc3Cl)c(C)c2cc1C | -6% | 12%[59 µM] | · | 44% | 3% | ·
Cc1ccsc1/C=N/n1c(C2CCCCC2)n[nH]c1=S | ? | 1.4µM* | -28% | -12% | 6% | ?
CCCc1c(C)c2cccc(C)c2[nH]c1=O | -10% | -5% | 6% | 14% | 2% | -7%
O=C(OC(C(=O)NCc1ccco1)C(OC(=O)c1ccccc1)C(=O)NCc1ccco1)c1ccccc1 (stereo unspecified) | -4% | -21% | 0% | 7% | -6% | -1%
CCn1c(CSc2nnc(-c3ccoc3C)n2C)nc2cc(S(=O)(=O)N(C)C)ccc21 | -12% | 50µM* | 3% | 32% | -8% | -13%
C=CCOC(=O)C(C(=O)CC)C(NC(=O)OC)c1ccc(F)cc1 (stereo unspecified) | · | · | -2% | · | · | ·
O=[N+]([O-])c1cccnc1Sc1ccc(Cl)cc1 | 56µM* | 45µM* | -2% | ? | 32µM* | -1%
COc1ccccc1OCCC(=O)OCC(=O)c1c(N)n(C)c(=O)n(C)c1=O | -22% | 50µM* | 6% | 35% | ? | -5%
O=C(c1ccc2ccccc2n1)N1CCN(c2ccccc2O)CC1 | -26% | 45µM* | -9% | 12% | -8% | -5%
N#Cc1c(C#N)c(-c2ccccc2)n(-c2ccc(C(=O)O)cc2)c1N | -20% | 56µM* | 24% | 18% | ? | -5%
O=C1OCC2=C1C(c1ccccc1)CC(=O)N2c1ccc(F)cc1 (stereo unspecified) | -5% | 8% | 15% | 43% | -8% | -5%
O=C1C2CCCN2C(=O)N1CCN1CCN(c2cccc(C(F)(F)F)c2)CC1 (stereo unspecified) | ? | · | · | 33% | · | -15%
Cc1nnc(N2CCc3ccccc3C2)[nH]c1=O | 19%[11.4 µM] | 9% | 14% | -5% | -2% | 30µM*
CCCn1c(=O)c2ccccc2n2c(SCc3cc(=O)oc4ccc5ccccc5c34)nnc12 | ? | ? | -14% | 45% | -1% | -7%
CC(=O)N(C)c1ccc(N=Cc2c(O)ccc3ccccc23)cc1 | ? | 4µM* | 1% | 17% | -29% | -13%
CCO[C@@H]1OC(C(=O)NCc2nc3ccccc3[nH]2)=C[C@H](c2coc3ccccc3c2=O)[C@H]1CCCO | -18% | · | · | 61% | · | 9%
O=[N+]([O-])c1ccc(CNc2cccc(F)c2)s1 | ? | 50µM* | 1% | -6% | -36% | -1%
Fc1ccc(/C=N/n2c(-c3cccs3)n[nH]c2=S)cc1 | 32µM* | 1.1µM* | 50µM* | -25% | -35% | ?
O=c1[nH]c(N/N=C\c2ccc3c(c2)OCO3)nc2ccccc12 | -8% | · | 20µM* | 32% | -25% | -10%
Cc1nc2sc3c(c2c(=O)o1)CC(C)(C)OC3 | 2% | 3%[12.7 µM] | -7% | 24% | 7% | -13%
N[C@H](CCCP(=O)(O)O)C(=O)O | · | · | 16% | · | · | ·
O=C(Nc1ccccc1OC(F)F)c1ccc(N2CCCC2=O)cc1 | · | · | · | · | · | -16%
COc1ccc(-c2noc(CSc3nc4ccccc4[nH]3)n2)cc1OC | -19% | 2%[59 µM] | · | 41% | -22% | ·
SMILES | JMJD2A Tudor inh | G9a inh | Sfp PPTase inh | HP1b binding inh | BAZ2B inh | PLK1 PBD block
COc1cc(C(=O)O/N=C2/C=C(C)C(=O)C=C2C)cc(OC)c1OC | -13% | -11%[59 µM] | 6% | 61% | -9% | ?
O=C(N/N=C/C=C/c1ccccc1[N+](=O)[O-])c1cc(-c2ccccc2)n[nH]1 | -34% | ? | ? | 29% | ? | -14%
COc1ccccc1CNCC(=O)Nc1ccc(C(F)(F)F)cc1 | -14% | 22µM* | -4% | 6% | 56µM* | -4%
NC(=O)CSc1nnc(Cc2ccc3c(c2)OCO3)n1C1CCCCC1 | ? | 8% | 13% | -16% | 11% | 27µM*
CCOC(=O)CC(NCc1ccc(OC)c(OCC)c1)c1ccc(C)cc1 (stereo unspecified) | 56µM* | -14%[12.7 µM] | 1% | 4% | -15% | 21µM*
C[C@H](NC(=O)c1ccc(Cl)cc1)C(=O)OCn1nnc2ccccc2c1=O | ? | · | · | 27% | · | -9%
COc1ccc2c(c1)CC(C(=O)NCc1ccc(F)cc1)CO2 (stereo unspecified) | -1% | -1%[59 µM] | · | 18%[57 µM] | 3% | ·
CCc1cccc(NC(=O)COc2cc(=O)n(CC)c3ccccc23)c1 | -20% | ? | · | 30% | -1% | ·
CCOC(=O)CC1(CC)Oc2ccccc2N1S(=O)(=O)c1ccc(C)cc1 (stereo unspecified) | · | · | · | · | · | 0%
O=C(N/N=C/c1ccncc1)c1ccccn1 | 0% | 2µM* | ? | 40% | 50µM* | 5%
CCOc1ccc2cc(C3CC(c4ccco4)=NN3S(C)(=O)=O)c(Cl)nc2c1 (stereo unspecified) | -28% | 45µM* | 2% | -17% | -30% | -11%
Cc1ccc(S(=O)(=O)N2CCN(c3nc(-c4ccc(F)cc4)nc4cc(Cl)ccc34)CC2)cc1 | -8% | · | · | 30% | · | ·
NS(=O)(=O)c1ccc(N/C=C\C(=O)c2ccc3ccccc3c2)cc1 | -25% | 8.9µM* | -5% | 27% | ? | 8%
Cc1cccc(-c2nc3ccccc3c(=O)n2NC(=S)N(C)C)c1 | 89µM* | 8.9µM* | 32µM* | -47% | -5% | 3µM*
COc1ccccc1N1CCN(C(=O)CSc2nc(N)cc(=O)[nH]2)CC1 | -1% | 4%[59 µM] | -7% | 27% | -3% | -11%
Oc1cccc(C=NN=C2c3ccccc3-c3ccccc32)c1 | 45µM* | · | · | ? | · | -1%
O=C(C#Cc1ccccc1)c1ccc([N+](=O)[O-])cc1 | -35% | 10µM* | -5% | -2% | ? | 0.47µM*
O=C(c1ccncc1)N1CCC2(CC1)CCN(c1ccc(-c3ccccc3)cc1)CC2 | · | -7%[12.7 µM] | 13% | · | · | ·
